Laboratory results as given in PubChem BioAssay (NCI).
About 83,000 compounds went through this panel and 20% of them were active in at least one assay; those are over-represented in the sample as a whole.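 Cell lines were cultured in 96-well plates, exposed to a single compound concentration, and assessed for percent growth 48 hours later.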 The source made the active and inactive calls. How the source made its calls: active means growth percent below 10; inactive means the rest.

These compounds were tested on NCI/ADR-RES ovarian (assay: NCI-60 one-dose screen, 48 h (100 = growth as untreated, 0 = no growth, -100 = all killed)). Settings: 10 µM unless noted.

Compound	growth
COc1ccc(C(=O)/C(=N/Nc2ccccc2)c2ccc(OC)cc2)cc1	97.5% (inactive)
Cn1c(=O)c2[nH]c(CC(=O)O)nc2n(C)c1=O	102% (inactive)
C=CC1=NC(C)(C)CC(C)O1 (stereo unspecified)	112% (inactive)
O=C(Nc1ccccc1)c1ccco1	107% (inactive)
CCOC(=O)CNC	100% (inactive)
CC12CCC3c4ccc(O)cc4CCC3C1CCC2=O (stereo unspecified)	111% (inactive)
Nc1cc(N)ncn1	97.6% (inactive)
C=CCC(OC(C)=O)c1ccc(OC)c(OC)c1 (stereo unspecified)	116% (inactive)
C/C(Cc1ccccc1)=N\O	107% (inactive)
O=C(NCc1ccccc1)c1cccc([N+](=O)[O-])c1	104% (inactive)
OCc1cccnc1	115% (inactive)
Cc1onc(-c2c(F)cccc2Cl)c1-c1ncc(-c2ccc(Br)cc2)o1	31.1% (inactive)
CC(C)c1ncc([N+](=O)[O-])n1C	108% (inactive)
Oc1ccc(CCC2CCNc3ccccc32)cc1 (stereo unspecified)	74.7% (inactive)
c1ccc2[nH]c(Cc3nc4ccccc4[nH]3)nc2c1	110% (inactive)
CCOC(=O)C(CCC#N)(CCC#N)C(=O)OCC	105% (inactive)

Compound	growth
CCOC(=O)C(COS(C)(=O)=O)(COS(C)(=O)=O)C(=O)OCC	103% (inactive)
CC(C)C(C)(C)C(=O)C(C)(C)C(C)(C)C	104% (inactive)
CC(=O)O[C@H]1CC[C@]2(C)C3=C(C(=O)C[C@H]2C1(C)C)[C@]1(C)CC[C@H]([C@H](C)CCC(=O)O)[C@@]1(C)CC3=O	100% (inactive)
CC(=O)OCC1CCC(COC(C)=O)CC1 (stereo unspecified)	99.2% (inactive)
CC(=O)NNC(=S)N/C=C/c1c(C)ccc([N+](=O)[O-])c1[N+](=O)[O-]	97.9% (inactive)
CCOC(=O)c1c[nH][nH]c1=O	98.4% (inactive)
O=S(Cc1ccccc1)/C(=C/NC(=S)Nc1ccccc1)c1ccccc1 (stereo unspecified)	98.4% (inactive)
Nc1ncnc(Nc2ccc(C(F)(F)F)cc2)n1	104% (inactive)
Cc1c(Cl)cccc1N=C=S	89.3% (inactive)
O=C(OC1CCCC1)c1ccccc1Cl	108% (inactive)
BrCc1cccc(C[P+](c2ccccc2)(c2ccccc2)c2ccccc2)c1	111% (inactive)
Cc1c(-c2ccc(C3CCCCC3)cc2)nc2ccc(F)cc2c1C(=O)O	45.7% (inactive)
COc1cccc(C(=O)NNC(=O)c2cccc3ccccc23)c1	107% (inactive)
O=C(CCl)Nc1ccccc1SCc1cc(Cl)cc2c1OCOC2	101% (inactive)
CCN(CC)c1ccc2nc3ccc(N=Nc4ccc(N(C)C)cc4)cc3[n+](-c3ccccc3)c2c1	0.224% (active)
